Experimental data from PubChem BioAssay (Tox21).
Records with an inconclusive call do not appear. Where a call stands in place of a potency, no number is given. Values without a mark were called inactive. Active and inactive are the calls of the source. Unless noted, calls follow the shape of the dose curve; as a rule, active = well fitted curve in the direction sought with a large enough effect in the repeat runs; inconclusive = weak or mixed curves; inactive = no such curve, though single readings can be large; an effect the other way counts as inactive or inconclusive.

Columns and labels:
[1] = qHTS assay to identify small molecule antagonists of the estrogen related receptor (ERR) signaling pathway from Tox21 library - cell viability counter screen (AID 1224834); also: nearly all actives have a fitted effect of over 30% in size; also: potency is read from the fitted curve at half-maximal effect
Summary of the method: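 ERR reporter cells were plated 6 h before compound addition, then exposed to test compounds in DMSO for 17.5 h at 37 C. Viability was read as CellTiter-Fluor fluorescence after a 30-minute incubation at 37 C.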

[2] = molecular target: Luciferin 4-monooxygenase (Photinus pyralis) (UniProt P08659); assay: qHTS assay to identify small molecule inhibitors of firefly luciferase (AID 1224835); also: nearly all actives have a fitted effect of over 25% in size; also: potency is read from the fitted curve at half-maximal effect; as to activity change, negative = inhibition: series mostly up to about 120 µM
Luciferin 4-monooxygenase (Photinus pyralis), sequence (P08659 whole entry, looked up): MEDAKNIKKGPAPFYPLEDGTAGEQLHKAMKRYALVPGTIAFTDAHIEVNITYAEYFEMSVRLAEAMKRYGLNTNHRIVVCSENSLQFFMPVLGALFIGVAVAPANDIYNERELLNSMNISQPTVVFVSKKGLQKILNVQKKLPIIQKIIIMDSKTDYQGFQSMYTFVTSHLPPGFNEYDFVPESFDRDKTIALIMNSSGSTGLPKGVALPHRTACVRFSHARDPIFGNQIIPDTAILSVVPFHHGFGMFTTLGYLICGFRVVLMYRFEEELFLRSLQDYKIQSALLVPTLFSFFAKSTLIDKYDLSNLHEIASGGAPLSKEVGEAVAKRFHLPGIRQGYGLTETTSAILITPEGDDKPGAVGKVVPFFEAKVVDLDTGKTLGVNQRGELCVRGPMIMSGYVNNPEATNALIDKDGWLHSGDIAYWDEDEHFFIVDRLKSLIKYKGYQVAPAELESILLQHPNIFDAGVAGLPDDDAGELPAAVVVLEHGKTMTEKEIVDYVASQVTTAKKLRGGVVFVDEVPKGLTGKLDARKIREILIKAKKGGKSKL
Summary of the method: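 Inhibition of purified Photinus luciferase is measured by luminescence. Substrate levels (D-luciferin, ATP) sit at their KM values. Each compound is tested in a concentration series.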

[3] = qHTS assay to identify small molecule agonists of the constitutive androstane receptor (CAR) signaling pathway - cell viability counter screen (AID 1224836); also: nearly all actives have a fitted effect of over 45% in size; also: potency is read from the fitted curve at half-maximal effect; as to viability change, negative = cytotoxic: series mostly up to about 92 µM
Summary of the method: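 Compound titrations (15 concentrations) went onto HepG2-CYP2B6-hCAR cells 4 h after seeding, alongside PK11195 at a final 0.75 uM; a 23 h, 37 C/5% CO2 incubation preceded CellTiter-Fluor viability measurement.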

[4] = qHTS assay to identify small molecule antagonists of the constitutive androstane receptor (CAR) signaling pathway - cell viability counter screen (AID 1224837); also: nearly all actives have a fitted effect of over 45% in size; also: potency is read from the fitted curve at half-maximal effect; as to activity change, negative = cytotoxicity: series mostly up to about 92 µM
Summary of the method: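 HepG2 cells stably expressing hCAR and a CYP2B6-2.2kb reporter were plated and pre-incubated 4 hr at 37 C/5% CO2, then given compounds at 15 concentrations plus 50 nM CITCO (final). After 23 hr, viability was read by CellTiter-Fluor fluorescence.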

[5] = qHTS assay to identify small molecule antagonists of the estrogen related receptor signaling pathway with the pleiotropic PPARgamma coactivator (PGC) from Tox21 10K library - cell viability counter screen (AID 1224840; active = well fitted cell-killing curve with a large enough effect in the repeat runs, not every such curve was filed as active; also: nearly all actives have a fitted effect of over 40% in size; also: potency is read from the fitted curve at half-maximal effect)
Summary of the method: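 PGC/ERR cells were seeded at 2,000 cells/well and left 6 hours at 37 C/5% CO2 before pin-tool addition of compounds in DMSO. After 17.5 hours at 37 C, CellTiter-Fluor was added and fluorescence read 30 minutes later.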

[6] = qHTS assay to identify small molecule agonists of the hypoxia (HIF-1) signaling pathway - cell viability counter screen (AID 1224844; calls by dose curve; also: nearly all actives have a fitted effect of over 50% in size)
Summary of the method: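 HRE-bla ME-180 cells in medium with 0.5% dialyzed FBS were preincubated 5 hrs at 37C, exposed to compounds for 17 hrs, then viability was read as CellTiter-Glo luminescence after 30 min at room temperature, in the reporter wells.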

[7] = qHTS assay to identify small molecule agonists of H2AX (AID 1224845; active = well fitted activation curve with a large enough effect in the signal ratio in the repeat runs, not every such curve was filed as active; the % refers to the signal ratio)
Summary of the method: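 Phospho-H2AX Ser139 measured by HTRF (ex 320 nm; em 665 and 620 nm) after 24 hr antibody incubation. Compounds, 15 concentrations, 0.76% DMSO, were applied to CHO-K1 cells for 3hr at 37C before lysis.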

[8] = qHTS assay to identify small molecule agonists of the hypoxia (HIF-1) signaling pathway (AID 1224846; active = well fitted activation curve with a large enough effect in the signal ratio in the repeat runs, not every such curve was filed as active; the % refers to the signal ratio)
Summary of the method: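 HRE-bla ME-180 cells (beta-lactamase reporter under hypoxia response element) were plated at 2,000 cells/well in medium with 0.5% dialyzed FBS, rested 5 hrs, then given compounds in DMSO for 17 hrs at 37C, 5% CO2. Reporter induction was read with CCF4-AM FRET substrate.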

[9] = qHTS assay to identify small molecule agonists of the estrogen related receptor signaling pathway with the pleiotropic PPARgamma coactivator (PGC) from Tox21 10K library (AID 1224842); also: nearly all actives have a fitted effect of over 15% in size
Summary of the method: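 Luminescence from One-Glo (30 min, room temperature) measured after PGC/ERR cells had 18 h at 37 C with pinned compound (23 nL in DMSO). Cells had been seeded at 2,000 per well and pre-incubated 6 h.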

[10] = molecular target: Thyrotropin receptor (Homo sapiens) (UniProt P16473); assay: qHTS assay to identify small molecule agonists of the thyroid stimulating hormone receptor (TSHR) signaling pathway (AID 1224843; calls by dose curve; also: nearly all actives have a fitted effect of over 45% in size)
Thyrotropin receptor (Homo sapiens), sequence (P16473 whole entry, looked up): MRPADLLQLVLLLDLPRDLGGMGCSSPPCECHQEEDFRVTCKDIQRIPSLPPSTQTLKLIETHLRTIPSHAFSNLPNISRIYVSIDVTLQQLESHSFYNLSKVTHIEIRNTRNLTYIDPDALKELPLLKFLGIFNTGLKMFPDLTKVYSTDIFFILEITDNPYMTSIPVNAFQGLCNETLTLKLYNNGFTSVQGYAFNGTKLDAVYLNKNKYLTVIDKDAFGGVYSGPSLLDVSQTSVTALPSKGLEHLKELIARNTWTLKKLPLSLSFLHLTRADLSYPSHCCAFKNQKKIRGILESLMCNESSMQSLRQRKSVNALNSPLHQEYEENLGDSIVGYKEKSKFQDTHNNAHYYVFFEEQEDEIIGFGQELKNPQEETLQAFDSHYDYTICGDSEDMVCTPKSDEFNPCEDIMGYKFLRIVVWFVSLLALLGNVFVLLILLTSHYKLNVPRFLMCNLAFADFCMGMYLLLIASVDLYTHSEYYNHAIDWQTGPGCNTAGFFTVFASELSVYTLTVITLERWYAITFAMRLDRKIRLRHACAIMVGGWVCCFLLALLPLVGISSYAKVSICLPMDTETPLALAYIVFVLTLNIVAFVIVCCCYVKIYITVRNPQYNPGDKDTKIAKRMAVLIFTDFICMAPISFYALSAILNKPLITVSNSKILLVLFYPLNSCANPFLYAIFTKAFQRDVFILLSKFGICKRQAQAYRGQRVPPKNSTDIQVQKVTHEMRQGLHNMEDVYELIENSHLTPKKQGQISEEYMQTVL
Summary of the method: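 Screening of the Tox21 10K collection used HEK293 cells engineered with TSHR at 800 cells per well. After a 30-min room-temperature compound exposure, HTRF cAMP reagents were added and fluorescence recorded 1 h later.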

[11] = molecular target: Nuclear receptor subfamily 1 group I member 3 (Homo sapiens) (UniProt Q14994); assay: qHTS assay to identify small molecule antagonists of the constitutive androstane receptor (CAR) signaling pathway (AID 1224838); also: nearly all actives have a fitted effect of over 40% in size; also: potency is read from the fitted curve at half-maximal effect
Nuclear receptor subfamily 1 group I member 3 (Homo sapiens), sequence (Q14994 whole entry, looked up): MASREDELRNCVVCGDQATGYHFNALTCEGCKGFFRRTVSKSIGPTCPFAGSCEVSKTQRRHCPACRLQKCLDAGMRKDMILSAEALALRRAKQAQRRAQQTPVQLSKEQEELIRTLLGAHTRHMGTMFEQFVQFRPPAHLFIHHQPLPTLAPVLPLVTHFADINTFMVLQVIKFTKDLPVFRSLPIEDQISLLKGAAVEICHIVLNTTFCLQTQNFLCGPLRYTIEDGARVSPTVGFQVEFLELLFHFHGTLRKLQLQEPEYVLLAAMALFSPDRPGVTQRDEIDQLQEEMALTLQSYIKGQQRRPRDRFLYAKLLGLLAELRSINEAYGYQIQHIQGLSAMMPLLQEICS
Summary of the method: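 HepG2 cells stably co-transfected with hCAR and a CYP2B6-2.2kb luciferase reporter were seeded 4 h before compound addition at 15 concentrations. Cells were stimulated with 50 nM CITCO (final) for 24 h at 37 C; luciferase luminescence was then read.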

[12] = molecular target: Nuclear receptor subfamily 1 group I member 3 (Homo sapiens) (UniProt Q14994); assay: qHTS assay to identify small molecule agonists of the constitutive androstane receptor (CAR) signaling pathway (AID 1224839); also: nearly all actives have a fitted effect of over 15% in size; also: potency is read from the fitted curve at half-maximal effect;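 as to activation: HepG2 cells stably carrying human CAR and a CYP2B6 luciferase reporter; series mostly up to about 92 µM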
Summary of the method: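 In this screen, CAR-driven CYP2B6 promoter activity is measured by luminescence in HepG2-CYP2B6-hCAR cells after 24 h with test compounds and 0.75 uM PK11195 (final concentration).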

SMILES: CC(C=O)c1ccccc1 (stereo unspecified)
- Potency [1]: inactive
- Potency [2]: inactive
- Potency [3]: inactive
- Potency [4]: inactive
- Potency [5]: inactive
- Potency [6]: inactive
- Potency [7]: inactive
- Potency [8]: inactive

SMILES: CCc1cccc(CC)c1
- Potency [1]: inactive
- Potency [2]: inactive
- Potency [3]: inactive
- Potency [4]: inactive
- Potency [5]: inactive
- Potency [9]: inactive
- Potency [6]: inactive
- Potency [7]: inactive
- Potency [8]: inactive

SMILES: CCC(=O)OC/C=C(\C)CCC=C(C)C
- Potency [1]: inactive
- Potency [2]: inactive
- Potency [3]: inactive
- Potency [4]: inactive
- Potency [5]: inactive
- Potency [10]: inactive
- Potency [6]: inactive
- Potency [7]: inactive

SMILES: O=C(Nc1ccccc1)c1cc(Cl)ccc1O
- Potency [1]: 15.4 µM (active)
- Potency [2]: 3.99 µM (active)
- Potency [3]: 24.3 µM (active)
- Potency [5]: 17.2 µM (active)
- Potency [9]: inactive
- Potency [10]: inactive
- Potency [6]: inactive
- Potency [7]: inactive

SMILES: O=[N+]([O-])c1ccc(CO)cc1
- Potency [1]: inactive
- Potency [2]: inactive
- Potency [3]: inactive
- Potency [4]: inactive
- Potency [6]: inactive
- Potency [7]: inactive
- Potency [8]: inactive

SMILES: COC(=O)c1ccc([N+](=O)[O-])cc1
- Potency [1]: inactive
- Potency [2]: inactive
- Potency [3]: inactive
- Potency [4]: inactive
- Potency [11]: inactive
- Potency [12]: inactive
- Potency [5]: inactive
- Potency [9]: inactive
- Potency [10]: inactive
- Potency [6]: inactive
- Potency [7]: inactive

SMILES: C=C[Si](C)(C)Cl
- viability change, negative = cytotoxic [1]: 5.38% [at 8.39 µM]
- activity change, negative = inhibition [2]: 5.1% [at 10.5 µM]
- viability change, negative = cytotoxic [3]: -0.0044% [at 8.39 µM]
- activity change, negative = cytotoxicity [4]: -8.76% [at 8.39 µM]
- viability change, negative = cytotoxic [5]: 3.07% [at 8.39 µM]
- activation [10]: -10.3% [at 8.39 µM]
- activity change, negative = cytotoxicity [6]: -0.253% [at 6.97 µM]
- activation (H2AX phosphorylation) [7]: 0.0782% [at 14 µM]
- activation [8]: 0.268% [at 7.01 µM]

SMILES: CC/C(=C(/c1ccc(O)cc1)c1ccc(OCCN(C)C)cc1)c1ccccc1
- Potency [1]: 32 µM (active)
- Potency [2]: inactive
- Potency [3]: 40.3 µM (active)
- Potency [4]: 32 µM (active)
- Potency [11]: 35.9 µM (active)
- Potency [12]: inactive
- Potency [5]: 32 µM (active)
- Potency [9]: inactive

SMILES: CCC(O)CO (stereo unspecified)
- Potency [1]: inactive
- Potency [2]: inactive
- Potency [3]: inactive
- Potency [11]: inactive
- Potency [12]: inactive
- Potency [5]: inactive
- Potency [10]: inactive
- Potency [6]: inactive
- Potency [7]: inactive

SMILES: C=COCCCC
- Potency [1]: inactive
- Potency [2]: inactive
- Potency [3]: inactive
- Potency [4]: inactive
- Potency [11]: inactive
- Potency [12]: inactive
- Potency [5]: inactive
- Potency [10]: inactive
- Potency [6]: inactive
- Potency [7]: inactive
- Potency [8]: inactive

SMILES: CCCCCCCCCCCC(=O)Cl
- Potency [1]: inactive
- Potency [2]: 39.9 µM (active)
- Potency [3]: inactive
- Potency [11]: inactive
- Potency [12]: inactive
- Potency [5]: inactive
- Potency [10]: inactive
- Potency [7]: inactive

SMILES: Cc1ccc2sc3cccc(C)c3c2c1
- Potency [1]: inactive
- Potency [2]: inactive
- Potency [3]: inactive
- Potency [4]: inactive
- Potency [11]: inactive
- Potency [12]: 27.3 µM (active)
- Potency [5]: inactive
- Potency [10]: inactive
- Potency [6]: inactive
- Potency [7]: inactive
